# Results reported in PubChem BioAssay (EPA / NIEHS).
# Calls of active or inactive are those of the source. Rule for the calls: active = hit-call score of the fitted dose curve at least 0.9, where 1 is the maximum; inactive = score below 0.9.
# Experiment: CCTE_Harrill_HTTr_Viability_MCF7: CCTE's 6-hour Cell Viability Assessment for the High-Throughput Transcriptomics (HTTr) Platform, in MCF-7 cells cultured in DMEM + 10% fetal bovine serum, Harrill Lab (AID 2284010)
# Description: This is a cell-based assay that evaluates cell viability using high content imaging to evaluate membrane integrity using propidium iodide dye exclusion in a 384 well format.One of seven assay components measured from the CCTE_Harrill_HTTr_Viability assay. This was part of a full screening experiment. This is a cell-based assay that evaluates cell viability in MCF-7 cells cultured in DMEM + 10% fetal bovine serum. High content imaging is used to evaluate membrane integrity using propidium iodide dye exclusion. Measurements are taken at 6 hours after chemical dosing in 384-well format.The assay component endpoint CCTE_Harrill_HTTr_Viability_MCF7 was analyzed with bidirectional fitting relation to DMSO as the negative control and baseline of activity. Using a type of viability reporter, gain-of-signal activity can be used to evaluate membrane integrity using propidium iodide dye exclusion to understand changes in cytotoxicity. To generalize the intended target to other relatable targets, this assay endpoint is annotated to cell cycle, where the subfamily is cytotoxicity.
# Chemicals were tested in MCF7 cells in an eight point dilution series with a six hour exposure duration.
Structure (SMILES),outcome,AC50
CC(=O)c1ccccc1,inactive,
C=CCc1cc(S(=O)(=O)c2ccc(O)c(CC=C)c2)ccc1O,inactive,
c1ccc2ncccc2c1,inactive,
O=S(=O)(O)c1ccc(N=Nc2c(O)ccc3cc(S(=O)(=O)O)ccc23)cc1,inactive,
OCc1ccccc1,inactive,
OC[C@H]1O[C@@H]2O[C@H]3[C@H](O)[C@@H](O)[C@@H](O[C@H]4[C@H](O)[C@@H](O)[C@@H](O[C@H]5[C@H](O)[C@@H](O)[C@@H](O[C@H]6[C@H](O)[C@@H](O)[C@@H](O[C@H]7[C@H](O)[C@@H](O)[C@@H](O[C@H]1[C@H](O)[C@H]2O)O[C@@H]7CO)O[C@@H]6CO)O[C@@H]5CO)O[C@@H]4CO)O[C@@H]3CO,inactive,
CCCCCOC(C)=O,inactive,
CCCCCCCCN(C)C,inactive,
Nc1ccn([C@@H]2O[C@H](CO)[C@@H](O)[C@@H]2O)c(=O)n1,inactive,
CC(C)c1nnc2ccc(-c3ocnc3-c3cc(F)ccc3F)cn12,inactive,
OC(Cn1cncn1)(Cn1cncn1)c1ccc(F)cc1F,inactive,
CC[C@H](C)C(=O)O[C@H]1C[C@H](O)C=C2C=C[C@H](C)[C@H](CC[C@@H](O)C[C@@H](O)CC(=O)O)[C@H]21,inactive,
CCc1ccc(O)c(C(C)(C)C)c1,inactive,
CCN(CC)C(=S)SSC(=S)N(CC)CC,inactive,
O=C(N[C@H](CO)[C@H](O)c1ccc([N+](=O)[O-])cc1)C(Cl)Cl,inactive,
Cc1nccn1-c1ccc(Sc2cccc(C3(C(N)=O)CCOCC3)c2)cc1,inactive,
c1ccc2cc3ccccc3cc2c1,inactive,
CC(C)CCCCCCOC(=O)C1CCCCC1C(=O)OCCCCCCC(C)C (stereo not given),inactive,
NC(N)=O,inactive,
CCCOc1ccc(S(=O)(=O)N2CCN(CC)CC2)cc1-c1nc2c(CC)n(Cc3ccccn3)nc2c(=O)[nH]1,inactive,

Structure (SMILES),outcome,AC50
CCCC(CCC)C(=O)O,inactive,
NC(=O)NN=Cc1ccc([N+](=O)[O-])o1,inactive,
O=C(O)[C@H](O)[C@@H](O)C(=O)O,inactive,
COCc1nnc(-c2ccc[n+]([O-])c2)n1-c1c(Cl)c(Cl)cc2[nH]c(=O)c(=O)[nH]c12,inactive,
Cn1cc[nH]c1=S,inactive,
Cc1ccc(S(=O)(=O)NC(=O)NN2CCCCCC2)cc1,inactive,
NC(=O)N(O)[C@@H]1COc2cc(OCc3ccccc3)ccc21,inactive,
Cc1nc(-c2ccccn2)ncc1C(=O)Nn1cc(C)c2cc(F)ccc21,inactive,
CCOC(N)=O,inactive,
O=C(O)CO,inactive,
NC(=O)N1c2ccccc2C=Cc2ccccc21,inactive,
CCOc1ccc2[nH]cc(C(=O)NCc3ccccc3)c(=O)c2n1,inactive,
S=P(N1CC1)(N1CC1)N1CC1,inactive,
CCCCCCCC/C=C\CCCCCCCC(=O)OC[C@@H](O)[C@H]1OC[C@H](O)[C@H]1O,inactive,
Cc1ncc([C@@H](CCCCCCc2ccc3c(n2)NCCC3)CC(=O)O)cn1,,62.6 nM (active)
O=C(O)c1ccc2c(c1)nc(C(=O)NC1CCN(C3CC3)CC1)n2Cc1cc(-c2ccc(Cl)s2)on1,inactive,
NNC(=O)c1ccncc1,inactive,
O=C(NO)C1(NS(=O)(=O)c2ccc(Oc3ccc(F)cc3)cc2)CCOCC1,inactive,
CCCCOC(=O)c1ccccc1,inactive,
COS(C)(=O)=O,inactive,
